Assay results reported in ChEMBL document CHEMBL1961873, “Compounds: GSK PKIS; Assays: Nanosyn kinase panel” (2012).

Key:
[1] = target: T1, Inhibitor of nuclear factor kappa-B kinase subunit epsilon (Homo sapiens) (UniProt Q14164); details: at 1 µM;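 also: reported values are averaged percent inhibition figures against human IKKε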
T1 sequence (whole entry): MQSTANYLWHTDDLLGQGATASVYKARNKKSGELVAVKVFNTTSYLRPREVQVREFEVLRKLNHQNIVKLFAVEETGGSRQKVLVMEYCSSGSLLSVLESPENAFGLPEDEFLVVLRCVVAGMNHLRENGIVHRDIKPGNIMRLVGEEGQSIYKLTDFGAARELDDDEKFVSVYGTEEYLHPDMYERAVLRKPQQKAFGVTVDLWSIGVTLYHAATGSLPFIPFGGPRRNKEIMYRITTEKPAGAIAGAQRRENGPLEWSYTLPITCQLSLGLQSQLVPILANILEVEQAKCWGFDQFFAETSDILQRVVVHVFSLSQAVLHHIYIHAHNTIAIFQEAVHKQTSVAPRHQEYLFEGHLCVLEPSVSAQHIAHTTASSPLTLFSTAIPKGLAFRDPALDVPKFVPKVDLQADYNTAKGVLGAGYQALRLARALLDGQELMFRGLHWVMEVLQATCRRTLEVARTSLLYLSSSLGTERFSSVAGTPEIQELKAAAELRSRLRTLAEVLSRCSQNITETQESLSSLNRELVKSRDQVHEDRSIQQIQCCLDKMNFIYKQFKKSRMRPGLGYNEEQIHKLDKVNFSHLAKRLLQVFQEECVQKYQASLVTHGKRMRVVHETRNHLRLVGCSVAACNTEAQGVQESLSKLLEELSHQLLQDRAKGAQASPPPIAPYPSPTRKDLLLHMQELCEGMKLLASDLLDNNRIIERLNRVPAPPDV

[2] = target: T2, Serine/threonine-protein kinase Nek1 (Homo sapiens) (UniProt Q96PY6); details: at 0.1 µM
T2 sequence (whole entry): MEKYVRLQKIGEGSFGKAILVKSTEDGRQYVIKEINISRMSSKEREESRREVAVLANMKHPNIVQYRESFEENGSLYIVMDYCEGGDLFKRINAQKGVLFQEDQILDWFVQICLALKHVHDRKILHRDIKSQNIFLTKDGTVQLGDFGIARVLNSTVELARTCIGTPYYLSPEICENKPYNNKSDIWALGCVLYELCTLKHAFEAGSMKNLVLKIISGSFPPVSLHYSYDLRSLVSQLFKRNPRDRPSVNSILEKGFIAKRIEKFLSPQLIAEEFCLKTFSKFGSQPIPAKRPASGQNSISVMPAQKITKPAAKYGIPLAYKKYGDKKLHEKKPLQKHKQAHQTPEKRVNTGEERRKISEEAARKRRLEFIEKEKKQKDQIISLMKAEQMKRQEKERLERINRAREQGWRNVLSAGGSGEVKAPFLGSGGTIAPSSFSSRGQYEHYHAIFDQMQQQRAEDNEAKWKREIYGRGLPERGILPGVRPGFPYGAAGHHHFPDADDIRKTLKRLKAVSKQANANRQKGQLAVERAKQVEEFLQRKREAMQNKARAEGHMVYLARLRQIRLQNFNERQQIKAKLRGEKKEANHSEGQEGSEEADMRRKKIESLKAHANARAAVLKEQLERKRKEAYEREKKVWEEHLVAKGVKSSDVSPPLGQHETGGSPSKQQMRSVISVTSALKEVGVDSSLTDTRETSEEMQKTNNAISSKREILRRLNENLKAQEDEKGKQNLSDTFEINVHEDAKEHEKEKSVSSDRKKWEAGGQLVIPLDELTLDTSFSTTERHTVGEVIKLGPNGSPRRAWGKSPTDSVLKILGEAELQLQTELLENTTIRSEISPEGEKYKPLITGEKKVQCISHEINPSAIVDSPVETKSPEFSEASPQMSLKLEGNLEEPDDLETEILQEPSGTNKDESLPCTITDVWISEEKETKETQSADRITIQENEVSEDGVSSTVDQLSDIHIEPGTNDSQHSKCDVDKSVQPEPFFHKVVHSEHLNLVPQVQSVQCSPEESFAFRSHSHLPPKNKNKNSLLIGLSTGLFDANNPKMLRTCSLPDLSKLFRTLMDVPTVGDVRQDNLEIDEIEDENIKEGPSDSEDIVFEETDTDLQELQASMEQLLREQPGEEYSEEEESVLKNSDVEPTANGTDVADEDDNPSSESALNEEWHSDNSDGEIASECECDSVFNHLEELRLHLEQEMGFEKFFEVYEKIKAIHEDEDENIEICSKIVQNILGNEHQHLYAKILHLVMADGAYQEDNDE

[3] = target: T2, Serine/threonine-protein kinase Nek1 (Homo sapiens); details: at 1 µM
[4] = target: T3, Serine/threonine-protein kinase Nek2 (Homo sapiens) (UniProt P51955); details: at 0.1 µM
T3 sequence (whole entry): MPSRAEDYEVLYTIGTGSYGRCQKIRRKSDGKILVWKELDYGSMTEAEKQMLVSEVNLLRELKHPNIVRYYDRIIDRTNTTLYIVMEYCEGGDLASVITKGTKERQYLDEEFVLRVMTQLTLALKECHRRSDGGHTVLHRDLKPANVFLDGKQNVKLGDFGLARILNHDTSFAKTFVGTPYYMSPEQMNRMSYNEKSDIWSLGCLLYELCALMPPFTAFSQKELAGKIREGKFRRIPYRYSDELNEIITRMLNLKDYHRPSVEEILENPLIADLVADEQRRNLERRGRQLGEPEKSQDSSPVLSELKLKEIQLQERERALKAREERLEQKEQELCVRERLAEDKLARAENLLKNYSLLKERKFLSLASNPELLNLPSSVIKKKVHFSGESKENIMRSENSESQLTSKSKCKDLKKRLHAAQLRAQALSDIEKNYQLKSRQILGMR

[5] = target: T3, Serine/threonine-protein kinase Nek2 (Homo sapiens); details: at 1 µM
[6] = target: Serine/threonine-protein kinase Nek6 (Homo sapiens) (UniProt Q9HC98); details: at 0.1 µM
[7] = target: Serine/threonine-protein kinase Nek6 (Homo sapiens) (UniProt Q9HC98); details: at 1 µM
[8] = target: Serine/threonine-protein kinase Nek7 (Homo sapiens) (UniProt Q8TDX7); details: at 0.1 µM
[9] = target: Serine/threonine-protein kinase Nek7 (Homo sapiens) (UniProt Q8TDX7); details: at 1 µM
[10] = target: T4, Serine/threonine-protein kinase Nek9 (Homo sapiens) (UniProt Q8TD19); details: at 0.1 µM
T4 sequence (whole entry): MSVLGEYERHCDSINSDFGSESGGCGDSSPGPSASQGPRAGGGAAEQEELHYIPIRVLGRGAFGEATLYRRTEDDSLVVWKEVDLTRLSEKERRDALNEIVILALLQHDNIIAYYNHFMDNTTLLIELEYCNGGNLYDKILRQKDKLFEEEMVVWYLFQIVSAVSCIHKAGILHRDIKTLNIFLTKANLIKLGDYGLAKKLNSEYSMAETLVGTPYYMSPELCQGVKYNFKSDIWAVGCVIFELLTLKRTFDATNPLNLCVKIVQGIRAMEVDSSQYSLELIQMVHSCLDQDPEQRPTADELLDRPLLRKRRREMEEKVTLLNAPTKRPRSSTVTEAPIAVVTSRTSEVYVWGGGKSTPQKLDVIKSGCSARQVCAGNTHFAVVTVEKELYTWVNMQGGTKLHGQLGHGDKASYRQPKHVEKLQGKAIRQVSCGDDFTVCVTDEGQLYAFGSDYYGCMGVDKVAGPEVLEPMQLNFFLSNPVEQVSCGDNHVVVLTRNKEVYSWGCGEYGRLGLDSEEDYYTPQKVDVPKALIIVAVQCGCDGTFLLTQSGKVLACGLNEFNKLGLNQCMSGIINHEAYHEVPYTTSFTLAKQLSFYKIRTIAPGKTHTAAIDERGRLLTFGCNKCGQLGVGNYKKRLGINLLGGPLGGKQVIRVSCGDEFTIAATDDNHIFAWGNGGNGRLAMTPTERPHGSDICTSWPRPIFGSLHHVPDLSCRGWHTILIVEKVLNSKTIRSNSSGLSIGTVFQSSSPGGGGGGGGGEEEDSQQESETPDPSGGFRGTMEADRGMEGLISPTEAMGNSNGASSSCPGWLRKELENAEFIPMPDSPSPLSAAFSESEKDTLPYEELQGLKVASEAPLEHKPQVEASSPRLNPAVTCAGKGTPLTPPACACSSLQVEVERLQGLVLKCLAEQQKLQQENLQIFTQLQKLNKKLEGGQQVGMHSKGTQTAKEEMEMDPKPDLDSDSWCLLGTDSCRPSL

[11] = target: T4, Serine/threonine-protein kinase Nek9 (Homo sapiens); details: at 1 µM
[12] = target: Serine/threonine-protein kinase PLK1 (Homo sapiens) (UniProt P53350); details: at 0.1 µM
[13] = target: Serine/threonine-protein kinase PLK1 (Homo sapiens) (UniProt P53350); details: at 1 µM
[14] = target: T5, Dual specificity protein kinase TTK (Homo sapiens) (UniProt P33981); details: at 0.1 µM
T5 sequence (whole entry): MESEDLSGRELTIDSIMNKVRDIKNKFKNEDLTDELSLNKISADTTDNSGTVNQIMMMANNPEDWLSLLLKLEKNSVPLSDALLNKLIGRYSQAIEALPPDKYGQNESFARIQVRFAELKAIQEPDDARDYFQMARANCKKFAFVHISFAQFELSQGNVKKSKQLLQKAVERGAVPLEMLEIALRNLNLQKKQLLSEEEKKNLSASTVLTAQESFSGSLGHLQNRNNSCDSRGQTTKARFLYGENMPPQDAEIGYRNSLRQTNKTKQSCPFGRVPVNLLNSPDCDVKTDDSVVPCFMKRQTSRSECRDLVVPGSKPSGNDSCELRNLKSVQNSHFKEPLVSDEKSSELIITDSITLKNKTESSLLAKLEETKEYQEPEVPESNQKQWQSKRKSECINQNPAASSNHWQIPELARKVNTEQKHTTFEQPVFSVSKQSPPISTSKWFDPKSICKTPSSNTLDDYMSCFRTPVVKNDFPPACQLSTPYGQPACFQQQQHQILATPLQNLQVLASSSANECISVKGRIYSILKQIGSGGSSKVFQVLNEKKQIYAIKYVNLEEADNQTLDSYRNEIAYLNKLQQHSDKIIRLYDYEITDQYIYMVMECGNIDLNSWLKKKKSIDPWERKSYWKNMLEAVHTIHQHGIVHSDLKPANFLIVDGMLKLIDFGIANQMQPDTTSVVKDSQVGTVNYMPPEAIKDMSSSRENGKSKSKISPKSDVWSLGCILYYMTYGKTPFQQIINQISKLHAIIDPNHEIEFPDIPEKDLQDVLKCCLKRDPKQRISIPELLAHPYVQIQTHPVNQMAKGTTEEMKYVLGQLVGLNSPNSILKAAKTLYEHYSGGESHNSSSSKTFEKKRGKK

[15] = system: T6, Receptor-type tyrosine-protein kinase FLT3 (Homo sapiens), P36888 [D835Y]; details: at 1 µM
T6 sequence (whole entry): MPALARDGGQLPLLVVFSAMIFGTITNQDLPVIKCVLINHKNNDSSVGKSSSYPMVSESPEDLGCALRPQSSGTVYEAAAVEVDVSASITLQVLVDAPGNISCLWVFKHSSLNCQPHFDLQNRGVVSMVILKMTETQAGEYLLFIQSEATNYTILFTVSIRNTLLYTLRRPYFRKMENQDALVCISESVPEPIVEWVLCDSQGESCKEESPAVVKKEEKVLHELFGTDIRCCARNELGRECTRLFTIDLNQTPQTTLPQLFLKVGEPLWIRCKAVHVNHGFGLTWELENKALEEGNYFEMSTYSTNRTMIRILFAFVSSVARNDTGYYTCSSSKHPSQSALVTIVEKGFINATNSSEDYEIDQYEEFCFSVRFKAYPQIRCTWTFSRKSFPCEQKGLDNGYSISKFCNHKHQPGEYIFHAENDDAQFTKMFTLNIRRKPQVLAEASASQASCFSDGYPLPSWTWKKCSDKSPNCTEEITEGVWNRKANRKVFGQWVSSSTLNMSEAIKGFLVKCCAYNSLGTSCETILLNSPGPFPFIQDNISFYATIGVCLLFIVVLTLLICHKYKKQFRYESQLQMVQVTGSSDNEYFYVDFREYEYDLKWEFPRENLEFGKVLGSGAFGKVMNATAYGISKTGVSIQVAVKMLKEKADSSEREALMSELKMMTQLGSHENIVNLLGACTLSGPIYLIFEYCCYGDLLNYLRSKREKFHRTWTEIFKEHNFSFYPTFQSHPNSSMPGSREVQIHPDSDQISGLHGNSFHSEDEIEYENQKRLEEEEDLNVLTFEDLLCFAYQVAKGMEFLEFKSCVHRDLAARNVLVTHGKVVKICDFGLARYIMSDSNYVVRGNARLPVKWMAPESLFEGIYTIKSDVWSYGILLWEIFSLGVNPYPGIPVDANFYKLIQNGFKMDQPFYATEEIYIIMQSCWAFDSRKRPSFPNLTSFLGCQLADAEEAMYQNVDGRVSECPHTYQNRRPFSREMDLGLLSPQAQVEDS

[16] = target: Vascular endothelial growth factor receptor 3 (Homo sapiens) (UniProt P35916); details: at 0.1 µM
[17] = target: Vascular endothelial growth factor receptor 3 (Homo sapiens) (UniProt P35916); details: at 1 µM
[18] = target: Macrophage colony-stimulating factor 1 receptor (Homo sapiens) (UniProt P07333); details: at 0.1 µM
[19] = target: Macrophage colony-stimulating factor 1 receptor (Homo sapiens) (UniProt P07333); details: at 1 µM
[20] = target: Tyrosine-protein kinase Fyn (Homo sapiens) (UniProt P06241); details: at 0.1 µM
Tyrosine-protein kinase Fyn (Homo sapiens), sequence (P06241 2-537 limits assumed): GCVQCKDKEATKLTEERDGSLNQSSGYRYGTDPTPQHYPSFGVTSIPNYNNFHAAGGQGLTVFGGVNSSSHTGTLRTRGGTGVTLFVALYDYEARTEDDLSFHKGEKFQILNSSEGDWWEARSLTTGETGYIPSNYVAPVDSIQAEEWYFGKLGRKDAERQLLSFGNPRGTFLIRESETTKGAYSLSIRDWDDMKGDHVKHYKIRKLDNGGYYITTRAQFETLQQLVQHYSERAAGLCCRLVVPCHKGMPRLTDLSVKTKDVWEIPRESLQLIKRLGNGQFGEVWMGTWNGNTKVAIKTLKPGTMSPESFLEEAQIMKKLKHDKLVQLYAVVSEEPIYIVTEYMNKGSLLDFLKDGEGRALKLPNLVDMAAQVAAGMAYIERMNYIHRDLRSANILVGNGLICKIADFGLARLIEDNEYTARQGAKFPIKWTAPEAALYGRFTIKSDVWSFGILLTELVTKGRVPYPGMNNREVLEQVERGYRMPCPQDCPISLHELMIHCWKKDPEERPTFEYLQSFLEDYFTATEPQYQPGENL

Serine/threonine-protein kinase Nek7 (Homo sapiens), sequence (Q8TDX7 whole entry, looked up): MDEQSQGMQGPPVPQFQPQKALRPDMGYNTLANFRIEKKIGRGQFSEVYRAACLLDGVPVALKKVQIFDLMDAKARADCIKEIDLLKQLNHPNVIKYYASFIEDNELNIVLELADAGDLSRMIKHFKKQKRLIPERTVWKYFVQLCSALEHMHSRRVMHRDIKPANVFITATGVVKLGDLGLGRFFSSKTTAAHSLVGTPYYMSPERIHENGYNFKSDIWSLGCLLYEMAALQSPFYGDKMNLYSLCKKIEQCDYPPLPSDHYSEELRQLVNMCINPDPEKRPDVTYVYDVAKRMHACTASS
Macrophage colony-stimulating factor 1 receptor (Homo sapiens), sequence (P07333 whole entry): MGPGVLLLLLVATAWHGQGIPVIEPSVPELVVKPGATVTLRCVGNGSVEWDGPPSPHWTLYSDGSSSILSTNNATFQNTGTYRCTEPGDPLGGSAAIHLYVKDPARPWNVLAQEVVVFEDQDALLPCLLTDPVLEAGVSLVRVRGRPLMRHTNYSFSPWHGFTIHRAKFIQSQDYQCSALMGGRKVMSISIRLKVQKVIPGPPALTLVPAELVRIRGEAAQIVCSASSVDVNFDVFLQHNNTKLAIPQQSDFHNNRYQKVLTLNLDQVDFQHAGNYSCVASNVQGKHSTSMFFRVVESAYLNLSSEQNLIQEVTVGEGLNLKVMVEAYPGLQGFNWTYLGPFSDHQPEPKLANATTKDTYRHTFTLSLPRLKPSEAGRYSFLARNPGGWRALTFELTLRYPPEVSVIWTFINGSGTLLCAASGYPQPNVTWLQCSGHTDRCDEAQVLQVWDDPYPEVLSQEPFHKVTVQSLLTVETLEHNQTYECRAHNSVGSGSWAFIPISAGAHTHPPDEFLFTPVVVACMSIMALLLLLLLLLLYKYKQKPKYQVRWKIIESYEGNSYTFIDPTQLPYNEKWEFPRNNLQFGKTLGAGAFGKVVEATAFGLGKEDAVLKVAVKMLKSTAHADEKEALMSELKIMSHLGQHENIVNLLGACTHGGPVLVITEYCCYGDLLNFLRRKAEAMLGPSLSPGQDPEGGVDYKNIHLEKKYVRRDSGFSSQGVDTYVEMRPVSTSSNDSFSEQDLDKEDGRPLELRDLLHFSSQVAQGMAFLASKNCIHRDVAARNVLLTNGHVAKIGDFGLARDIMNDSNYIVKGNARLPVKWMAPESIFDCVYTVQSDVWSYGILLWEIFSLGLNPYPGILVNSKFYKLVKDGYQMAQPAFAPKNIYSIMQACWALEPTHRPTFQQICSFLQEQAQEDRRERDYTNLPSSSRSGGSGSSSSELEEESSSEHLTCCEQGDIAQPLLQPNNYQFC
Serine/threonine-protein kinase Nek6 (Homo sapiens), sequence (Q9HC98 whole entry): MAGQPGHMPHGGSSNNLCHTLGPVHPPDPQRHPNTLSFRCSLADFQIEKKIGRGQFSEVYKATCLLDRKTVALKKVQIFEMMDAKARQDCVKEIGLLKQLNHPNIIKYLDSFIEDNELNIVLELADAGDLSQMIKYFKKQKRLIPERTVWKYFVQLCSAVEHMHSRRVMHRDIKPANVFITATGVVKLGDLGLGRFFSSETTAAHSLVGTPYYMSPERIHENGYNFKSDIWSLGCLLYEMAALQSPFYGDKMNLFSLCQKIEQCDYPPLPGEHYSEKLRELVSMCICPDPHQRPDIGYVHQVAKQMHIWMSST
Serine/threonine-protein kinase PLK1 (Homo sapiens), sequence (P53350 whole entry): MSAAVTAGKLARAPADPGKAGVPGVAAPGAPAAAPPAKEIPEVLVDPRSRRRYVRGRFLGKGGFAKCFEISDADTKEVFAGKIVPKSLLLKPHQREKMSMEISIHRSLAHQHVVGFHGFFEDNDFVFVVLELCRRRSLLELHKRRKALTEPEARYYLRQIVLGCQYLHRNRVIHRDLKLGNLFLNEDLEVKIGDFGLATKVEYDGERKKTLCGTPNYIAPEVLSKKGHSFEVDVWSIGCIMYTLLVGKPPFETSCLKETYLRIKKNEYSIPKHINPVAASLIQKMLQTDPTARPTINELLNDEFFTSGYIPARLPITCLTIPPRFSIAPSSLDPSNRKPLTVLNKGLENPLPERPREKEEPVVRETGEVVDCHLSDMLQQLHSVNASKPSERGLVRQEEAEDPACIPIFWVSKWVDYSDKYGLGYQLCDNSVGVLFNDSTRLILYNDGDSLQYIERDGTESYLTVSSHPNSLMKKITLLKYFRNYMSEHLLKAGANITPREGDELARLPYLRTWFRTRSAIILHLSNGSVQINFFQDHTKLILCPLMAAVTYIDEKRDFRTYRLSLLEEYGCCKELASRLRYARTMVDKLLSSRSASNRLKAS
Vascular endothelial growth factor receptor 3 (Homo sapiens), sequence (P35916 whole entry): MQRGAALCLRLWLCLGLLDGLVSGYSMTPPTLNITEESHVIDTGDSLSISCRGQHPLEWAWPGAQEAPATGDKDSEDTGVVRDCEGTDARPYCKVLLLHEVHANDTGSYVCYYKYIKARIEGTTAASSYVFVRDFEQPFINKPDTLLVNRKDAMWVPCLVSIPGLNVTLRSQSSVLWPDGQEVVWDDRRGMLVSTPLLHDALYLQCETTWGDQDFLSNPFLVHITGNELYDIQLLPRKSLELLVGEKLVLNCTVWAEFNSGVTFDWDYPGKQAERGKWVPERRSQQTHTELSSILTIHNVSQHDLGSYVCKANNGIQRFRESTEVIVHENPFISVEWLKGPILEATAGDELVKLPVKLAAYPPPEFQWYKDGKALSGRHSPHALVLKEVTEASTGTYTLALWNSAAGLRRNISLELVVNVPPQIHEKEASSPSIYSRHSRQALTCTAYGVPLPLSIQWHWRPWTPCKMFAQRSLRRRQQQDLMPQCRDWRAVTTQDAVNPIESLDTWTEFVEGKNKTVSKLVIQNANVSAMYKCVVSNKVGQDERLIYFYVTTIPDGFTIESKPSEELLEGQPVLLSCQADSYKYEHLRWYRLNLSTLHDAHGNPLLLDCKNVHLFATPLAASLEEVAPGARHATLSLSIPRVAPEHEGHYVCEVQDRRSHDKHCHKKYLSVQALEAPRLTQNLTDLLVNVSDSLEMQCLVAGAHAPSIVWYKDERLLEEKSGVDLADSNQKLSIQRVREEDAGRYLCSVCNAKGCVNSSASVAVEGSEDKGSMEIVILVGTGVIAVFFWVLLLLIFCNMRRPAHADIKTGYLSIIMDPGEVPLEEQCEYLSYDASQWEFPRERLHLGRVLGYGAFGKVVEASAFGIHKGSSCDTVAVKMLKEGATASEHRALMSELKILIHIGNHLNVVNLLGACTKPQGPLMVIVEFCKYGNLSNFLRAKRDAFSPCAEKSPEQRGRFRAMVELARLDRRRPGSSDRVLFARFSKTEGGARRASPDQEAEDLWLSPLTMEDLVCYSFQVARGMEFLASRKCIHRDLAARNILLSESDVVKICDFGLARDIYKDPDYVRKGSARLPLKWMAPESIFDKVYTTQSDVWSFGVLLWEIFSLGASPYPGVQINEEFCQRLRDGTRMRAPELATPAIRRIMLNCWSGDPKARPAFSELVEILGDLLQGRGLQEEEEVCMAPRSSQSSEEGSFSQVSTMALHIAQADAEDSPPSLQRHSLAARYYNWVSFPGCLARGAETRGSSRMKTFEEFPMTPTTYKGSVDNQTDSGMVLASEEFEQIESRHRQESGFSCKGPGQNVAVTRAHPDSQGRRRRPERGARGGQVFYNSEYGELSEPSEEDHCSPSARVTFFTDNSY

Compound | inhibition [1] [%] | inhibition [2] [%] | inhibition [3] [%] | inhibition [4] [%] | inhibition [5] [%] | inhibition [6] [%] | inhibition [7] [%] | inhibition [8] [%] | inhibition [9] [%] | inhibition [10] [%] | inhibition [11] [%] | inhibition [12] [%] | inhibition [13] [%] | inhibition [14] [%] | inhibition [15] [%] | inhibition [16] [%] | inhibition [17] [%] | inhibition [18] [%] | inhibition [19] [%] | inhibition [20] [%]
ON=C1CCc2cc(-c3nc(C4CCNCC4)[nH]c3-c3ccncc3)ccc21 | 2.68 | 0.37 | -0.17 | 0.86 | 1.18 | -0.82 | -3.55 | 2.03 | 0.72 | 4.01 | 1.01 | 1.85 | 0.96 | 3.99 | 2.96 | -0.02 | 0.4 | 2.19 | 0.63 | 2.09
COc1ccc2ncnc(Nc3ccc(OCc4ccccc4)cc3)c2c1 | 1.06 | 0.79 | 4.16 | 1.74 | 1.37 | 4.45 | 2.35 | 2.47 | 2.49 | -0.31 | 4.48 | 2.95 | 0.42 | 2.89 | 8.02 | -0.47 | 0.28 | 3.05 | 3.66 | 2.39
